Measurements: ChEMBL document CHEMBL4513216, “Probing the Open Global Health Chemical Diversity Library for Multistage-Active Starting Points for Next-Generation Antimalarials” (ACS Infect Dis, 2020)
Screen size: about 69,000 compounds; about 8,600 (12%) showed an effect of 50% or more. The sample as a whole holds a higher share of strong results than the screen did.

system: Plasmodium berghei; assay: Screen against P. berghei liver stage (PbLuc), transformed with Luciferase, at 10uM; format: functional, HepG2; settings: tested at 10 uM

Compared with `O=C(c1ccc2c(c1)CCC2)N1CC[C@H](O)[C@]2(CCCO2)C1`, `O=C(c1ccoc1)N1CCO[C@]2(CCC[C@@H]2COCc2ccncc2)C1` is lower in INHIBITION: 32.3% for the first, -6.23% for the second.

First: CC(C)c1nc(-c2cc(C(=O)NCCN(C)C)c3ccccn23)cs1
Second: Cc1csc(CNC(=O)N(C)Cc2ccc([S+](C)[O-])cc2)n1 (stereo unspecified)
The INHIBITION of the first is lower: -2.41% for the first, 20.6% for the second.

Going from `CN(Cc1ccncc1)c1cncc(Br)c1` to `CN(Cc1ccc([S+](C)[O-])cc1)c1cncc(Br)c1` (stereo unspecified), the INHIBITION rises from 33.4% to 58.4%.

Compared with `Cc1ncc(CNC(=O)N(C)Cc2ccc([S+](C)[O-])cc2)s1` (stereo unspecified), `CN(Cc1ccc([S+](C)[O-])cc1)c1cncc(Cl)n1` (stereo unspecified) is higher in INHIBITION: 40.5% for the first, 52.2% for the second.

Going from `CN(Cc1ccc([S+](C)[O-])cc1)c1ccc(Cl)cn1` (stereo unspecified) to `COC1COC2(CCN(Cc3ccc(Cl)cc3)CC2)C1` (stereo unspecified), the INHIBITION falls from 33% to 19.5%.

First: CCc1cc(=O)[nH]c(SCc2ccccn2)n1
Second: CC(NC(=O)NCc1ccccn1)c1ccc2c(c1)CCC(=O)N2 (stereo unspecified)
The INHIBITION of the first is higher: -35.5% for the first, -75.2% for the second.

First: Cc1noc(C(C)C)c1C(=O)N1CCC(n2cccn2)CC1
Second: Cc1noc(C)c1CCC(=O)N1CCCC(n2cccn2)C1 (stereo unspecified)
The INHIBITION of the first is lower: 26.5% for the first, 37.4% for the second.

Compared with `Cc1cc(C)n(CC2CN(Cc3nc(C)c(C)o3)CCO2)n1` (stereo unspecified), `COC[C@@H]1CCC[C@]12CN(Cc1cccc(C)n1)CCO2` is higher in INHIBITION: -47.6% for the first, -11.8% for the second.

Going from `CN1CCN(C(=O)NC2CC2)Cc2cccnc21` to `CC(=O)NC1CCCN(C(=O)NCc2cccnc2)C1` (stereo unspecified), the INHIBITION falls from 0.547% to -51.5%.

First: Cn1cc(CNC2CCC(O)CC2)c(-c2cc3ccccc3o2)n1 (stereo unspecified)
Second: Cn1cc(CNC2CCOCC2)c(-c2cc3ccccc3o2)n1
The INHIBITION of the first is higher: 72.1% for the first, 39.6% for the second.

First: Cn1cc(CNC2CCS(=O)(=O)C2)c(-c2cc3ccccc3o2)n1 (stereo unspecified)
Second: Cc1nn(C2CCS(=O)(=O)C2)c(O)c1Cc1ccccc1 (stereo unspecified)
The INHIBITION of the first is lower: 35% for the first, 36.9% for the second.

Compared with `COc1cccc(CN2CCC3(CCN(C(=O)[C@H]4CCCO4)CC3)C2)c1`, `CCOC[C@@H]1CCC[C@@]12CN(Cc1cccnc1)CCO2` is higher in INHIBITION: 43.2% for the first, 48.6% for the second.

Going from `Cc1nn(C)c(=O)c2nn(-c3ccc(Cl)cc3)c(C)c12` to `Cc1ccsc1C(=O)NC(C)c1ccc2c(c1)CCC(=O)N2` (stereo unspecified), the INHIBITION falls from 28.5% to 11.7%.

Going from `O=C([C@H]1COC[C@H]2CN(CC3CCC3)C[C@H]21)N1CCOCC1` to `O=C([C@H]1COC[C@H]2CN(CC3CC3)C[C@H]21)N1CCOCC1`, the INHIBITION rises from 24.6% to 60%.

Going from `O=C([C@H]1COC[C@H]2CN(CC3CCCC3)C[C@H]21)N1CCOCC1` to `O=C([C@@H]1COC[C@H]2CN(CC3CCCC3)C[C@H]21)N1CCOCC1`, the INHIBITION rises from 11.3% to 65.9%.

Going from `O=C(C1CN(CC2CC2)CC12CCOCC2)N1CCOCC1` (stereo unspecified) to `O=C([C@@H]1COC[C@H]2CN(CC3CC3)C[C@H]21)N1CCC(F)CC1`, the INHIBITION rises from -7.24% to 12.7%.

Compared with `Cc1cnn(CCNCc2csc(-c3ncccn3)n2)c1`, `Cc1nc(Nc2ncccn2)cc(C2CCCN2C2CCOCC2)n1` (stereo unspecified) is lower in INHIBITION: 27.95% for the first, 15.4% for the second.

Going from `CCc1nnc(CN(CC)C(=O)C2CC(=O)N(C3CCCC3)C2)o1` (stereo unspecified) to `CCc1nc(NC2CC(=O)N(CC3CCCCC3)C2)ncc1C` (stereo unspecified), the INHIBITION falls from 43.2% to 2.97%.

Going from `NC(=O)C1CCCN1Cc1cccc(NC(=O)c2ccsc2)c1` (stereo unspecified) to `NC(=O)C1CCCN1Cc1cccc(NC(=O)c2cccs2)c1` (stereo unspecified), the INHIBITION rises from -18.4% to -8.22%.

Going from `NC(=O)C1CCCN1Cc1cccc(NC(=O)c2cc(Cl)cc(Cl)c2)c1` (stereo unspecified) to `Cc1cc(C)cc(C(=O)Nc2cccc(CN3CCCC3C(N)=O)c2)c1` (stereo unspecified), the INHIBITION falls from 68.8% to 56%.

Going from `CCc1ccc(C(=O)Nc2cccc(CN3CCCC3C(N)=O)c2)cc1` (stereo unspecified) to `NC(=O)C1CCCN1Cc1cccc(NC(=O)c2ccc(Cl)cc2F)c1` (stereo unspecified), the INHIBITION rises from -40.7% to 44%.

First: C[C@]12CCCCN(C(=O)c3ccccn3)[C@H]1CCCC(=O)N2
Second: COc1ccccc1C(=O)N1CCCC1c1ncc2c(n1)CCNC2 (stereo unspecified)
The INHIBITION of the first is lower: 11.1% for the first, 26.3% for the second.

Compared with `CC1CCc2nn(CCNC(=O)c3ccco3)c(=O)cc2C1` (stereo unspecified), `CC(NC(=O)c1ccoc1)c1ccc2c(c1)CCC(=O)N2` (stereo unspecified) is higher in INHIBITION: -16.9% for the first, -6.14% for the second.

Compared with `COc1cccc(S(=O)(=O)NC(=O)C2CC(c3ccccc3)=NO2)c1` (stereo unspecified), `Cc1cc(CN(C)C(=O)C2CC(c3cccc(F)c3)=NO2)no1` (stereo unspecified) is higher in INHIBITION: -24.7% for the first, 7.24% for the second.

First: CCOC[C@@H]1CCC[C@@]12CN(Cc1nccs1)CCO2
Second: c1ccc(COC[C@@H]2CCC[C@]23CN(Cc2nccs2)CCO3)nc1
The INHIBITION of the first is lower: 35.8% for the first, 74.2% for the second.

Compared with `c1coc(CN2CCO[C@@]3(CCC[C@@H]3COCc3nccs3)C2)c1`, `c1csc(COC[C@H]2CCC[C@]23CN(Cc2ccoc2)CCO3)n1` is higher in INHIBITION: 53.2% for the first, 63.7% for the second.

Compared with `c1ccc(OC[C@H]2CCC[C@]23CN(Cc2nccs2)CCO3)nc1`, `c1cncc(OC[C@@H]2CCC[C@@]23CN(Cc2nccs2)CCO3)c1` is higher in INHIBITION: 38.7% for the first, 66% for the second.

Going from `COC[C@@H]1CCC[C@@]12CN(Cc1ccco1)CCO2` to `COC[C@@H]1CCC[C@]12CN(Cc1ccco1)CCO2`, the INHIBITION rises from -0.813% to 8.67%.

Compared with `O=C(c1ccc[nH]1)N1CCO[C@]2(CCC[C@@H]2COc2cccnc2)C1`, `O[C@H]1CN(CCCOc2ccccc2F)CC[C@@]12CCCO2` is higher in INHIBITION: -34.7% for the first, 6.485% for the second.

First: CCc1noc(C2CCCCN2C(=O)c2sccc2C)n1 (stereo unspecified)
Second: CNc1cccc(C2CCCN(C(=O)c3coc(C)n3)C2)n1 (stereo unspecified)
The INHIBITION of the first is lower: 40.8% for the first, 41.2% for the second.

Compared with `O=C(O)c1cc2c(nc1N1CCOCC1)CCN(C1CCOC1)CC2` (stereo unspecified), `Cc1nc(Nc2ccccn2)cc(C2CCCN2C2CCOCC2)n1` (stereo unspecified) is higher in INHIBITION: -12.1% for the first, 20.8% for the second.

Going from `CC(C)CN1CCC2(CC1)CC(NS(C)(=O)=O)c1ccccc1O2` (stereo unspecified) to `Cc1nc(NC2CCOCC2)cc(C2CCN2S(C)(=O)=O)n1` (stereo unspecified), the INHIBITION rises from 6.55% to 30.6%.

First: CCOCCCC(=O)N(C)C(c1cccc(F)c1)c1ccccn1 (stereo unspecified)
Second: O=C(c1ccccn1)N(CCO)Cc1cc(Br)ccc1F
The INHIBITION of the first is lower: -18% for the first, -0.759% for the second.

Going from `Cc1nc(C2CCNCC2)cc(N(C)Cc2cc3cc(F)ccc3[nH]2)n1` to `Cc1nc(Nc2ncc(C)s2)cc(C2CCCN2)n1` (stereo unspecified), the INHIBITION rises from 33.5% to 67.15%.

Compared with `COc1cnc(CSc2nnc(C)s2)cc1OCC(N)=O`, `Cc1nc(Nc2nnc(C)s2)cc(C2CCCN2)n1` (stereo unspecified) is lower in INHIBITION: 34.2% for the first, -24.595% for the second.

Going from `CCN1C(=O)CCCC12CCCN(C(=O)c1occc1C)C2` (stereo unspecified) to `CC(=O)N1CCCN(C(=O)c2oc(Br)cc2C)CC1`, the INHIBITION rises from 23.5% to 58.5%.

First: CC(CO)(NCc1noc(Cc2ccccc2)n1)C1CCCCC1 (stereo unspecified)
Second: CNC(=O)Cc1noc(Cc2ccc3c(c2)CCCC3)n1
The INHIBITION of the first is lower: -1.7% for the first, 15.9% for the second.

First: O=C(O)[C@@H]1CN(C(=O)CSCC2CC2)C[C@H]1c1ccccn1
Second: Cn1cnnc1C1CCN(C(=O)CCCOCc2ccccc2)CC1
The INHIBITION of the first is lower: -87% for the first, 43.2% for the second.

First: CCOc1ncccc1CNC(=O)c1c(C)oc(C)c1C
Second: COc1nc(C)ccc1CNC(=O)NC(c1ncc(C)s1)C1CC1 (stereo unspecified)
The INHIBITION of the first is higher: 29.75% for the first, -21.1% for the second.

First: Cc1csc(CNC(=O)NC(C)c2ccc3c(c2)CCC(=O)N3)n1 (stereo unspecified)
Second: CC(NC(=O)NCc1cc[nH]n1)c1ccc2c(c1)CCC(=O)N2 (stereo unspecified)
The INHIBITION of the first is lower: 9.64% for the first, 51.2% for the second.

Going from `CC(NC(=O)c1cccc[n+]1[O-])c1ccc2c(c1)CCC(=O)N2` (stereo unspecified) to `CS(=O)(=O)c1ccc(NC(=O)CSc2ccc3c(c2)CCC3)cc1`, the INHIBITION falls from 62.6% to 31.2%.

Compared with `C[C@@H]1CN(CCOc2ccc(F)cc2)CC[C@@]1(O)C1CCOCC1`, `O[C@H]1CN(CCOc2ccc(F)cc2)CC[C@@]12CCCO2` is higher in INHIBITION: 28.8% for the first, 62.9% for the second.

First: Cc1nc(Nc2ncc(C)s2)cc(C2CCCN2S(C)(=O)=O)n1 (stereo unspecified)
Second: Cc1nc(Nc2nnc(C)s2)cc(C2CCCN2S(C)(=O)=O)n1 (stereo unspecified)
The INHIBITION of the first is higher: 50.8% for the first, 6.32% for the second.

Going from `Cc1nc(Nc2nccs2)cc(C2CCCN2)n1` (stereo unspecified) to `Cc1nc(Nc2nccs2)cc(C2CCCN2C2CCOCC2)n1` (stereo unspecified), the INHIBITION rises from 5.05% to 52.3%.

Compared with `CCNC(=O)c1ccc2c(c1)nc1n2CCN(C(C)C)C1`, `CCCC(O)CN1CCC(=O)N(CCOC)Cc2ccccc21` (stereo unspecified) is higher in INHIBITION: -17.2% for the first, 6.34% for the second.

Going from `CC(C)C(C)N(C)C(=O)COc1ccccc1C#N` (stereo unspecified) to `CNC(=O)NC(=O)CCSc1ccccc1C`, the INHIBITION rises from 16.8% to 29.8%.

Going from `COC(=O)c1ccc(NC(=O)CCc2ccco2)cc1` to `NC(=O)c1cccc(NC(=O)CSc2ccc3c(c2)CCC3)c1`, the INHIBITION rises from -13.6% to 40.6%.

Compared with `Cc1nnc(C(C)N2CCCN(Cc3ccc(C#N)cc3)CC2)o1` (stereo unspecified), `Cc1nc(N2CCCC2)nc2c1CCN(Cc1ccco1)CC2` is lower in INHIBITION: 24% for the first, 15.1% for the second.

First: O=c1ccc2c([nH]1)CCC(NCc1ccc(F)cc1)C2 (stereo unspecified)
Second: CS(=O)(=O)c1ccc(NC(=O)NCc2ccc3c(c2)CCC3)cn1
The INHIBITION of the first is higher: 45.1% for the first, 24% for the second.

Going from `Cc1ccc(C)c(CC(=O)NC2(C#N)CCOCC2)c1` to `CNC(=O)NC(=O)CSc1ccc2c(c1)CCC2`, the INHIBITION rises from 20.4% to 54.3%.

First: CCOCC1CN(Cc2ccoc2)Cc2nn(C)cc21 (stereo unspecified)
Second: Cn1cc(C2CC(=O)NC23CCN(CC2CC2)CC3)cn1 (stereo unspecified)
The INHIBITION of the first is lower: 16.8% for the first, 48.7% for the second.

Going from `CNc1cncc(C2CCN(C(=O)c3coc(C)n3)CC2)n1` to `CNc1cncc(C2CCN(C(=O)c3cnco3)CC2)n1`, the INHIBITION falls from 58% to 8.53%.

First: Cc1cc(Br)oc1C(=O)N1CCN(CC(N)=O)CC1
Second: Cc1cc(Br)oc1C(=O)N1CCCN(CC(N)=O)CC1
The INHIBITION of the first is lower: 20.9% for the first, 30.3% for the second.

First: Cc1ccc(F)c2c1N(C(=O)c1cn(CC(=O)N(C)C)nn1)CCC2
Second: CS(=O)(=O)c1ccc(NC(=O)CSc2ccc3c(c2)CCC3)cn1
The INHIBITION of the first is lower: -9.21% for the first, 53.4% for the second.

Compared with `CN(C)CCN1CCOCC2(C1)CN(Cc1nccs1)CCO2` (stereo unspecified), `CN1C(=O)c2ccc(NC(=O)CSc3ccc4c(c3)CCC4)cc2C1=O` is lower in INHIBITION: 14.1% for the first, 11.5% for the second.

For `NS(=O)(=O)c1ccc(NC(=O)CSc2ccc3c(c2)CCC3)cc1`, the INHIBITION was 66.8%.
